According to the antibiotic and cytotoxicity screens of Wong et al. (2023):
About 3,300 (8.5%) of roughly 39,000 compounds were called active. The entries come from a sample that favours actives as a whole.

test system: HepG2; assay: cytotoxicity call (relative viability < 0.9); settings: 10 µM

Structure (SMILES) | cytotoxicity call
COc1ccc(CN(C)C[C@H]2OCCCC[C@@H](C)Oc3ccc(NC(=O)Nc4ccc(C(F)(F)F)cc4)cc3C(=O)N([C@H](C)CO)C[C@H]2C)cc1 | active
C[C@@H]1CN([C@H](C)CO)C(=O)c2cccc(NC(=O)C3CC3)c2O[C@H]1CN(C)S(=O)(=O)c1ccccc1 | inactive
Nc1ccn([C@@H]2O[C@H](CO)[C@@H](O)[C@@H]2O)c(=O)n1 | inactive
C[C@H]1CN([C@@H](C)CO)C(=O)c2cccc(NS(=O)(=O)c3ccc(F)cc3)c2O[C@@H]1CN(C)Cc1ccc(Oc2ccccc2)cc1 | inactive
CCCN(C)C[C@H]1OCCCC[C@@H](C)Oc2ccc(NC(=O)Nc3c(C)noc3C)cc2C(=O)N([C@H](C)CO)C[C@@H]1C | inactive
C[C@@H]1CN([C@H](C)CO)C(=O)Cc2cc(NC(=O)Nc3ccc(C(F)(F)F)cc3)ccc2O[C@H]1CN(C)C(=O)Nc1ccccc1 | inactive
C[C@@H]1CC[C@@]2(OC1)O[C@H]1C[C@H]3[C@H]4C[C@@H](O)[C@H]5C[C@@H](O[C@@H]6O[C@H](CO)[C@H](O[C@@H]7O[C@H](CO)[C@@H](O)[C@H](O[C@@H]8OC[C@@H](O)[C@H](O)[C@H]8O)[C@H]7O[C@@H]7O[C@H](CO)[C@@H](O)[C@H](O)[C@H]7O)[C@H](O)[C@H]6O)[C@H](O)C[C@]5(C)[C@@H]4CC[C@]3(C)[C@H]1[C@@H]2C | active
COC1C(=O)C2(C)C(OC)CC3OCC3(OC(C)=O)C2C(OC(=O)c2ccccc2)C2(O)CC(OC(=O)C(O)C(NC(=O)OC(C)(C)C)c3ccccc3)C(C)=C1C2(C)C (stereo not given) | active
CCCC#Cc1cnc2c(c1)C(=O)N([C@@H](C)CO)C[C@@H](C)[C@H](CN(C)C(=O)c1ccc3c(c1)OCO3)O2 | inactive
O=C(C[C@H]1C[C@H]2c3cc(NS(=O)(=O)c4ccc(F)cc4)ccc3O[C@H]2[C@@H](CO)O1)NCCc1ccccc1 | inactive
CC(C)N1C(=O)C[C@@](C(=O)NCCN2CCOCC2)(c2ccc([N+](=O)[O-])cc2)[C@H]1c1ccc(CO)cc1 | inactive
CN(C)CC(=O)N[C@H]1CC[C@@H](CCNC(=O)C2CCC2)O[C@H]1CO | inactive
C[C@@H]1CCCCO[C@H](CN(C)S(=O)(=O)c2ccc(Cl)cc2)[C@@H](C)CN([C@H](C)CO)C(=O)c2cc(NC(=O)C3CCCCC3)ccc2O1 | inactive
COc1ccc(NC(=O)Nc2ccc3c(c2)C(=O)N([C@@H](C)CO)C[C@H](C)[C@H](CN(C)Cc2ccncc2)OCCCC[C@H](C)O3)cc1 | inactive
COc1ccc2c(c1)/C(=N\O)C(=O)N2 | inactive
CN1C(=S)N[C@@H]2CS(=O)(=O)C[C@@H]21 | inactive
C[C@@H]1CN([C@H](C)CO)C(=O)c2cc(NC(=O)Nc3ccc4c(c3)OCO4)ccc2O[C@@H](C)CCCCO[C@H]1CN(C)Cc1ccc2c(c1)OCO2 | inactive
CCCN1C[C@H](C)[C@@H](OC)CN(C)C(=O)c2cc(NS(=O)(=O)c3cn(C)cn3)ccc2OC[C@H]1C | inactive
C[C@H]1CN([C@@H](C)CO)C(=O)c2cccc(NC(=O)c3ccc(-c4nccs4)cc3)c2O[C@H]1CN(C)Cc1ccc(-c2ccccc2)cc1 | inactive
C[C@@H]1CN([C@H](C)CO)C(=O)Cc2cc(NC(=O)Nc3ccc(C(F)(F)F)cc3)ccc2O[C@@H]1CN(C)Cc1ccc(C(=O)Nc2ccccc2N)cc1 | active

Structure (SMILES) | cytotoxicity call
Cc1cc(Oc2ccnc3cc(Cl)ccc23)ccc1Cl | inactive
COc1ccc(S(=O)(=O)N(C)C[C@@H]2OCc3cnnn3CCCC(=O)N([C@H](C)CO)C[C@H]2C)cc1 | inactive
COc1ccc(NC(=O)Nc2ccc3c(c2)CC(=O)N([C@@H](C)CO)C[C@@H](C)[C@@H](CN(C)Cc2ccc(Oc4ccccc4)cc2)O3)cc1 | active
CN1CCN(C(=O)C[C@H]2CC[C@H]3[C@@H](COC[C@H](O)CN3CC3CCCC3)O2)CC1 | inactive
COC(=O)C(CCCN1C(=O)c2ccccc2C1=O)(NC(C)=O)c1nn[nH]n1 (stereo not given) | active
C[C@@H]1CN([C@@H](C)CO)C(=O)c2cc(NC(=O)Nc3ccc(C(F)(F)F)cc3)ccc2O[C@@H]1CN(C)Cc1ccc(C(=O)O)cc1 | inactive
C[C@H]1CN([C@@H](C)CO)C(=O)Cc2cc(NS(=O)(=O)c3ccccc3)ccc2O[C@H]1CN(C)S(C)(=O)=O | inactive
NCC[C@@H]1CC[C@H](NC(=O)C2CC2)[C@@H](CO)O1 | inactive
CC(C)(C)S(=O)N1Cc2cc(C(=O)N[C@@H]3CCN(Cc4ccccc4)C3)nc(-c3cccc(-c4cccc(F)c4)c3)c2[C@@H]1CCO (stereo not given in full) | inactive
C[C@H]1CCCCO[C@H](CN(C)C(=O)c2ccccc2)[C@@H](C)CN([C@@H](C)CO)C(=O)c2cc(NC(=O)Nc3ccc(C(F)(F)F)cc3)ccc2O1 | inactive
C[C@@H]1CN([C@H](C)CO)C(=O)c2cc(NS(=O)(=O)c3ccc(Cl)cc3)ccc2O[C@@H](C)CCCCO[C@@H]1CN(C)C(=O)C1CCCCC1 | active
COc1ccc([C@@H](O)[C@@H](CCO)OC)cc1O | inactive
COc1cccc(NC(=O)N[C@@H]2CC[C@H](CC(=O)N3CCOCC3)O[C@@H]2CO)c1 | inactive
C[C@H](CO)N1C[C@H](C)[C@@H](CN(C)Cc2ccc3c(c2)OCO3)OCCCC[C@H](C)Oc2ccc(NC(=O)Nc3cccc4ccccc34)cc2C1=O | inactive
C[C@@H]1CCCCO[C@H](CN(C)C(=O)Nc2ccccc2)[C@H](C)CN([C@@H](C)CO)C(=O)c2cc(NS(=O)(=O)c3ccc(Cl)cc3)ccc2O1 | inactive
COc1ccccc1-c1ccc2c(c1)O[C@H](CN(C)CC1CCOCC1)[C@H](C)CN([C@@H](C)CO)S2(=O)=O | inactive
COc1ccc(S(=O)(=O)Nc2ccc3c(c2)C(=O)N([C@H](C)CO)C[C@@H](C)[C@@H](CN(C)S(=O)(=O)c2ccc(Cl)cc2)OCCCC[C@@H](C)O3)cc1 | inactive
Cc1noc(C)c1S(=O)(=O)Nc1ccc2c(c1)CC(=O)N([C@H](C)CO)C[C@H](C)[C@@H](CN(C)Cc1ccccc1)O2 | inactive
CCC(=O)N[C@@H]1C=C[C@@H](CC(=O)OC)O[C@@H]1CO | inactive
CO[C@@H]1CN(C)C(=O)c2cc(NC(=O)Nc3cccc(Cl)c3)ccc2OC[C@H](C)N(C(=O)Nc2c(C)noc2C)C[C@@H]1C | inactive

Structure (SMILES) | cytotoxicity call
C[C@H]1CCCCO[C@@H](CN(C)C(=O)c2ccccc2)[C@@H](C)CN([C@@H](C)CO)C(=O)c2cc(NC(=O)Nc3ccc(C(F)(F)F)cc3)ccc2O1 | inactive
Nc1ncnc2c1ncn2[C@@H]1O[C@H](COP(=O)(O)O)[C@@H](O)[C@H]1O | inactive
CC(C)CCC(=O)N1C[C@@H]2c3nc(N4CCOCC4)ncc3CS(=O)(=O)[C@H]2C1 | inactive
O=S1(=O)C[C@H](NC[C@H]2C[C@@H]3C=C[C@H]2C3)[C@@H](O)C1 | inactive
COc1ccc(NC(=O)Nc2ccc3c(c2)C(=O)N([C@@H](C)CO)C[C@@H](C)[C@H](CN(C)C(=O)Nc2ccccc2)OCCCC[C@@H](C)O3)cc1 | inactive
C[C@H]1CN([C@@H](C)CO)C(=O)Cc2cc(NS(=O)(=O)c3ccc(F)cc3)ccc2O[C@@H]1CN(C)Cc1ccc(-c2ccccc2)cc1 | inactive
C[C@H]1CCCCO[C@H](CN(C)S(=O)(=O)c2ccc(Cl)cc2)[C@@H](C)CN([C@@H](C)CO)C(=O)c2cc(NC(=O)NC3CCCCC3)ccc2O1 | inactive
CN1CCN(C(=O)C[C@@H]2CC[C@H]3[C@H](COc4ccc(NC(=O)c5cscn5)cc4C(=O)N3C)O2)CC1 | inactive
CC1(COc2ccc3c(c2)ncn3-c2ccc3cccc(N4CCC(N)CC4)c3n2)COC1 | active
CC(C)NC(=O)N(C)C[C@H]1Oc2ccc(NC(=O)CCC(F)(F)F)cc2CC(=O)N([C@H](C)CO)C[C@H]1C | inactive
C[C@@H](O[C@H]1OCCN(Cc2n[nH]nc2CN(C)C)[C@H]1c1ccc(F)cc1)c1cc(C(F)(F)F)cc(C(F)(F)F)c1 | active
COc1ccc(S(=O)(=O)N(C)C[C@@H]2Oc3ccc(NC(=O)Cc4ccccc4)cc3CC(=O)N([C@@H](C)CO)C[C@H]2C)cc1 | inactive
CN1C(=O)c2cc(NC(=O)c3ccc(F)cc3)ccc2OC[C@@H]2O[C@@H](CC(=O)N3CCOCC3)CC[C@H]21 | active
O=C1CN(S(=O)(=O)Cc2ccccc2)C[C@@H]2[C@H](c3ccc(C#Cc4ccc(F)cc4)cc3)[C@H](CO)N12 | inactive
C[C@H](CO)N1C[C@H](C)[C@H](CN(C)Cc2ccc(C(F)(F)F)cc2)Oc2ccc(NS(=O)(=O)c3ccc(Cl)cc3)cc2CC1=O | active
COc1ccc(S(=O)(=O)N(C)C[C@H]2OCCCC[C@H](C)Oc3ccc(NC(=O)Nc4cccc5ccccc45)cc3C(=O)N([C@H](C)CO)C[C@@H]2C)cc1 | inactive
Cc1cccc(=O)n1CCCCN | inactive
O=C(C[C@H]1C[C@@H]2c3cc(NS(=O)(=O)c4ccc(F)cc4)ccc3O[C@@H]2[C@@H](CO)O1)NCc1cccnc1 | inactive
COc1ccc([Si](C)(C)[C@H]2[C@H](CC(=O)N(CCO)Cc3ccccc3)O[C@@]3(C(=O)N(Cc4ccc(N5CCC5=O)cc4)c4ccccc43)[C@@H]2C)cc1 | inactive
O=C(O)[C@@H](O)c1ccccc1 | inactive
